# Laboratory results reported in PubChem BioAssay (NCI).
# The panel holds about 79,000 compounds, 15% with a hit somewhere; the sample as a whole holds those more often. Values without a mark were called inactive. The source made the active and inactive calls. Rule as the data show it: active = growth inhibition above about 70%; inactive = the rest.
# Assays:
# [1] = NCI Yeast Anticancer Drug Screen. Data for the rad52 strain (AID 147);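 also: 0% = growth of vehicle-treated control cultures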; conditions: S. cerevisiae rad52 mutant growth inhibition, stronger effect = higher value
# Summary of the method: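 Compounds are applied to a genetically defined yeast strain lacking normal DNA damage repair, and inhibition of growth is expressed relative to cultures given vehicle only.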
# [2] = NCI Yeast Anticancer Drug Screen. Data for the wt1 strain (AID 149);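 also: 0% = growth of vehicle-treated wt1 cultures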; conditions: S. cerevisiae wt1 strain (SPY 50644) growth inhibition, stronger effect = higher value
# Summary of the method: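 Readout: yeast growth inhibition, normalised to vehicle controls, in the wt1 strain exposed to test compounds.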
# [3] = NCI Yeast Anticancer Drug Screen. Data for the rad50EPP+ strain (AID 151);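 also: 0% = growth of vehicle-treated control cultures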; conditions: S. cerevisiae rad50 mutant strain, stronger effect = higher value
# Summary of the method: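 Compounds were applied to the rad50EPP+ yeast strain, which bears a defined DNA repair alteration, and growth inhibition was determined relative to vehicle-treated cultures.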
# [4] = NCI Yeast Anticancer Drug Screen. Data for the mgt1 strain (AID 153); conditions: S. cerevisiae mgt1 mutant growth inhibition, stronger effect = higher value
# Summary of the method: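 Strain: mgt1 yeast, one of a set carrying defined DNA damage repair or cell cycle control alterations. Compound-treated growth compared with vehicle.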
# [5] = NCI Yeast Anticancer Drug Screen. Data for the rad50 strain (AID 155);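 also: 0% = growth of vehicle-only cultures of the same strain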; conditions: S. cerevisiae rad50 strain growth inhibition, stronger effect = higher value
# Summary of the method: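 Compounds were tested on a yeast strain with an engineered DNA damage repair alteration; the reported value is growth inhibition normalised to vehicle treatment.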
# [6] = NCI Yeast Anticancer Drug Screen. Data for the mec2-1 strain (AID 157); conditions: S. cerevisiae mec2-1 strain, stronger effect = higher value
# Summary of the method: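 Strain: mec2-1 (DNA repair/cell cycle alteration). Compound exposure, then growth measured; inhibition expressed relative to vehicle.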
# [7] = NCI Yeast Anticancer Drug Screen. Data for the rad14 strain (AID 159);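 also: 0% = growth of vehicle-treated control cultures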; conditions: S. cerevisiae rad14 strain growth inhibition, stronger effect = higher value
# Summary of the method: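 Compound-treated yeast with a defined DNA-repair lesion; growth inhibition normalised to vehicle-treated cultures.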
# [8] = NCI Yeast Anticancer Drug Screen. Data for the sgs1 mgt1 strain (AID 161);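 also: 0% = growth of cultures given vehicle only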; conditions: S. cerevisiae sgs1 mgt1 strain, stronger effect = higher value
# Summary of the method: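 Inhibition of yeast growth, normalised to vehicle-treated controls, is reported for a strain bearing genetic alterations in DNA damage repair.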
# [9] = NCI Yeast Anticancer Drug Screen. Data for the CLN2oe strain (AID 163);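 also: 0% = growth of vehicle-only control cultures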; conditions: S. cerevisiae CLN2oe strain, stronger effect = higher value
# Summary of the method: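 Growth of a genetically modified yeast strain is measured after compound exposure and compared with cultures given vehicle alone.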
# [10] = NCI Yeast Anticancer Drug Screen. Data for the cln2 rad14 strain (AID 165);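 also: 0% = growth equal to vehicle treated cultures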; conditions: S. cerevisiae cln2 rad14 strain, stronger effect = higher value
# Summary of the method: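 Compounds are applied to the cln2 rad14 yeast strain, and growth is then compared with that of vehicle-treated cultures to give inhibition.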
# [11] = NCI Yeast Anticancer Drug Screen. Data for the bub3 strain (AID 167); conditions: S. cerevisiae bub3 mutant strain, stronger effect = higher value
# Summary of the method: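 Growth of a checkpoint-deficient yeast mutant is measured after compound exposure. Values represent inhibition relative to vehicle.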
# [12] = NCI Yeast Anticancer Drug Screen. Data for the wt2 strain (AID 169);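 also: 0% = growth of vehicle-treated yeast cultures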; conditions: S. cerevisiae wt2 strain growth inhibition, stronger effect = higher value
# Summary of the method: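 This strain belongs to a panel of yeast strains with defined genetic alterations in DNA damage repair or cell cycle control. Compounds are applied, and growth inhibition is measured against vehicle-treated cultures.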
# [13] = NCI Yeast Anticancer Drug Screen. Data for the mlh1 strain (AID 171);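 also: 0% = growth of vehicle-treated control cultures of the same strain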; conditions: S. cerevisiae mlh1 strain growth inhibition, stronger effect = higher value
# Summary of the method: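 Growth of the mutant yeast strain after compound exposure, expressed as inhibition relative to vehicle-only controls.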
# [14] = NCI Yeast Anticancer Drug Screen. Data for the sgs1 strain (AID 173);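 also: 0% = growth of vehicle-only control cultures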; conditions: S. cerevisiae sgs1 mutant, stronger effect = higher value
# Summary of the method: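 Growth of a yeast strain bearing a defined genetic alteration is measured after compound treatment. Inhibition is expressed relative to vehicle-only controls.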
# [15] = NCI Yeast Anticancer Drug Screen. Data for the mlh1 rad18 strain (AID 175); conditions: S. cerevisiae mlh1 rad18 strain growth inhibition, stronger effect = higher value
# Summary of the method: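 Read-out is yeast growth inhibition, calculated against vehicle-only controls. The compound was applied to a strain engineered with DNA damage repair alterations.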
# [16] = NCI Yeast Anticancer Drug Screen. Data for the rad18 strain (AID 177); conditions: S. cerevisiae rad18 mutant growth inhibition, stronger effect = higher value
# Summary of the method: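 Growth of the mutant yeast strain after compound exposure, normalised to vehicle-only cultures.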
# [17] = at 5.0 µM (retest, dose inferred, filed as 0.5)
# [18] = at 50.0 µM (retest, dose inferred, filed as 5.0)
structure (smiles),measurement,setting,value
OC1CCCC2CCC[N-]C12.OC1CCCC2CCC[N-]C12.[O]=[V][OH] (stereo unspecified),growth inhibition,[1]; at 1.2 µM,54%
same,growth inhibition,[1]; at 3.7 µM,98% (active)
same,growth inhibition,[1]; at 11.0 µM,98% (active)
same,growth inhibition,[1]; at 33.0 µM,97% (active)
same,growth inhibition,[1]; at 100.0 µM,97% (active)
same,growth inhibition,[2]; at 1.2 µM,-4%
same,growth inhibition,[2]; at 3.7 µM,67%
same,growth inhibition,[2]; at 11.0 µM,85% (active)
same,growth inhibition,[2]; at 33.0 µM,93% (active)
same,growth inhibition,[2]; at 100.0 µM,96% (active)
same,growth inhibition,[3]; at 1.2 µM,47%
same,growth inhibition,[3]; at 3.7 µM,96% (active)
same,growth inhibition,[3]; at 11.0 µM,96% (active)
same,growth inhibition,[3]; at 33.0 µM,95% (active)
same,growth inhibition,[3]; at 100.0 µM,95% (active)
same,growth inhibition,[4]; at 1.2 µM,24%
same,growth inhibition,[4]; at 3.7 µM,88% (active)
same,growth inhibition,[4]; at 11.0 µM,98% (active)
same,growth inhibition,[4]; at 33.0 µM,97% (active)
same,growth inhibition,[4]; at 100.0 µM,97% (active)
same,growth inhibition,[5]; at 1.2 µM,47%
same,growth inhibition,[5]; at 3.7 µM,95% (active)
same,growth inhibition,[5]; [17],99% (active)
same,growth inhibition,[5]; at 11.0 µM,95% (active)
same,growth inhibition,[5]; at 33.0 µM,95% (active)
same,growth inhibition,[5]; [18],97% (active)
same,growth inhibition,[5]; at 50.0 µM,86.8% (active)
same,growth inhibition,[5]; at 100.0 µM,95% (active)
same,growth inhibition,[6]; at 1.2 µM,3%
same,growth inhibition,[6]; at 3.7 µM,86% (active)
same,growth inhibition,[6]; [17],99% (active)
same,growth inhibition,[6]; at 11.0 µM,98% (active)
same,growth inhibition,[6]; at 33.0 µM,98% (active)
same,growth inhibition,[6]; [18],66%
same,growth inhibition,[6]; at 50.0 µM,90.1% (active)
same,growth inhibition,[6]; at 100.0 µM,96% (active)
same,growth inhibition,[7]; at 1.2 µM,8%
same,growth inhibition,[7]; at 3.7 µM,89% (active)
same,growth inhibition,[7]; at 11.0 µM,98% (active)
same,growth inhibition,[7]; at 33.0 µM,97% (active)
same,growth inhibition,[7]; at 100.0 µM,97% (active)
same,growth inhibition,[8]; [17],19%
same,growth inhibition,[8]; [18],98% (active)
same,growth inhibition,[8]; at 50.0 µM,91.5% (active)
same,growth inhibition,[9]; at 1.2 µM,-12%
same,growth inhibition,[9]; at 3.7 µM,78% (active)
same,growth inhibition,[9]; at 11.0 µM,93% (active)
same,growth inhibition,[9]; at 33.0 µM,95% (active)
same,growth inhibition,[9]; at 100.0 µM,96% (active)
same,growth inhibition,[10]; [17],46%
same,growth inhibition,[10]; [18],97% (active)
same,growth inhibition,[10]; at 50.0 µM,79.8% (active)
same,growth inhibition,[11]; at 1.2 µM,10%
same,growth inhibition,[11]; at 3.7 µM,89% (active)
same,growth inhibition,[11]; [17],99% (active)
same,growth inhibition,[11]; at 11.0 µM,98% (active)
same,growth inhibition,[11]; at 33.0 µM,98% (active)
same,growth inhibition,[11]; [18],95% (active)
same,growth inhibition,[11]; at 50.0 µM,90.8% (active)
same,growth inhibition,[11]; at 100.0 µM,97% (active)
same,growth inhibition,[12]; at 1.2 µM,-17%
same,growth inhibition,[12]; at 3.7 µM,68%
same,growth inhibition,[12]; at 11.0 µM,92% (active)
same,growth inhibition,[12]; at 33.0 µM,93% (active)
same,growth inhibition,[12]; at 100.0 µM,96% (active)
same,growth inhibition,[13]; at 1.2 µM,-25%
same,growth inhibition,[13]; at 3.7 µM,50%
same,growth inhibition,[13]; at 11.0 µM,79% (active)
same,growth inhibition,[13]; at 33.0 µM,88% (active)
same,growth inhibition,[13]; at 100.0 µM,95% (active)
same,growth inhibition,[14]; at 1.2 µM,17%
same,growth inhibition,[14]; at 3.7 µM,69%
same,growth inhibition,[14]; at 11.0 µM,83% (active)
same,growth inhibition,[14]; at 33.0 µM,89% (active)
same,growth inhibition,[14]; at 100.0 µM,94% (active)
same,growth inhibition,[15]; [17],99% (active)
same,growth inhibition,[15]; [18],64%
same,growth inhibition,[15]; at 50.0 µM,86.8% (active)
same,growth inhibition,[16]; at 1.2 µM,46%
same,growth inhibition,[16]; at 3.7 µM,95% (active)
same,growth inhibition,[16]; at 11.0 µM,96% (active)
same,growth inhibition,[16]; at 33.0 µM,96% (active)
same,growth inhibition,[16]; at 100.0 µM,96% (active)
CC(C)CC(NC(=O)C(N)C(C)C)C(=O)NC(CCCCN)C(=O)Nc1ccc(N(CCCl)CCCl)cc1 (stereo unspecified),growth inhibition,[1]; at 1.2 µM,8%
same,growth inhibition,[1]; at 3.7 µM,28%
same,growth inhibition,[1]; at 11.0 µM,32%
same,growth inhibition,[1]; at 33.0 µM,23%
same,growth inhibition,[1]; at 100.0 µM,18%
same,growth inhibition,[2]; at 1.2 µM,-16%
same,growth inhibition,[2]; at 3.7 µM,-10%
same,growth inhibition,[2]; at 11.0 µM,-15%
same,growth inhibition,[2]; at 33.0 µM,-11%
same,growth inhibition,[2]; at 100.0 µM,-18%
same,growth inhibition,[3]; at 1.2 µM,10%
same,growth inhibition,[3]; at 3.7 µM,9%
same,growth inhibition,[3]; at 11.0 µM,13%
same,growth inhibition,[3]; at 33.0 µM,7%
same,growth inhibition,[3]; at 100.0 µM,12%
same,growth inhibition,[4]; at 1.2 µM,-6%
same,growth inhibition,[4]; at 3.7 µM,-16%
same,growth inhibition,[4]; at 11.0 µM,-17%
same,growth inhibition,[4]; at 33.0 µM,-5%
same,growth inhibition,[4]; at 100.0 µM,-21%
same,growth inhibition,[5]; at 1.2 µM,8%
same,growth inhibition,[5]; at 3.7 µM,10%
same,growth inhibition,[5]; [17],38%
same,growth inhibition,[5]; at 11.0 µM,8%
same,growth inhibition,[5]; at 33.0 µM,0%
same,growth inhibition,[5]; [18],92% (active)
same,growth inhibition,[5]; at 50.0 µM,16.4%
same,growth inhibition,[5]; at 100.0 µM,2%
same,growth inhibition,[6]; at 1.2 µM,-21%
same,growth inhibition,[6]; at 3.7 µM,-17%
same,growth inhibition,[6]; [17],19%
same,growth inhibition,[6]; at 11.0 µM,-18%
same,growth inhibition,[6]; at 33.0 µM,-17%
same,growth inhibition,[6]; [18],22%
same,growth inhibition,[6]; at 50.0 µM,-7.45%
same,growth inhibition,[6]; at 100.0 µM,-16%
same,growth inhibition,[7]; at 1.2 µM,-2%
same,growth inhibition,[7]; at 3.7 µM,0%
same,growth inhibition,[7]; at 11.0 µM,-2%
same,growth inhibition,[7]; at 33.0 µM,-2%
same,growth inhibition,[7]; at 100.0 µM,-8%
same,growth inhibition,[8]; [17],21%
same,growth inhibition,[8]; [18],34%
same,growth inhibition,[8]; at 50.0 µM,-48.5%
same,growth inhibition,[9]; at 1.2 µM,-3%
same,growth inhibition,[9]; at 3.7 µM,7%
same,growth inhibition,[9]; at 11.0 µM,6%
same,growth inhibition,[9]; at 33.0 µM,1%
same,growth inhibition,[9]; at 100.0 µM,-2%
same,growth inhibition,[10]; [17],13%
same,growth inhibition,[10]; [18],25%
same,growth inhibition,[10]; at 50.0 µM,-7.1%
same,growth inhibition,[11]; at 1.2 µM,-23%
same,growth inhibition,[11]; at 3.7 µM,-16%
same,growth inhibition,[11]; [17],25%
same,growth inhibition,[11]; at 11.0 µM,-16%
same,growth inhibition,[11]; at 33.0 µM,-13%
same,growth inhibition,[11]; [18],17%
same,growth inhibition,[11]; at 50.0 µM,-28.2%
same,growth inhibition,[11]; at 100.0 µM,-25%
same,growth inhibition,[12]; at 1.2 µM,-89%
same,growth inhibition,[12]; at 3.7 µM,-88%
same,growth inhibition,[12]; at 11.0 µM,-86%
same,growth inhibition,[12]; at 33.0 µM,-74%
same,growth inhibition,[12]; at 100.0 µM,-78%
same,growth inhibition,[13]; at 1.2 µM,-1%
same,growth inhibition,[13]; at 3.7 µM,9%
same,growth inhibition,[13]; at 11.0 µM,-3%
same,growth inhibition,[13]; at 33.0 µM,-5%
same,growth inhibition,[13]; at 100.0 µM,-19%
same,growth inhibition,[14]; at 1.2 µM,-4%
same,growth inhibition,[14]; at 3.7 µM,10%
same,growth inhibition,[14]; at 11.0 µM,8%
same,growth inhibition,[14]; at 33.0 µM,-3%
same,growth inhibition,[14]; at 100.0 µM,3%
same,growth inhibition,[15]; [17],19%
same,growth inhibition,[15]; [18],37%
same,growth inhibition,[15]; at 50.0 µM,-44.7%
same,growth inhibition,[16]; at 1.2 µM,-7%
same,growth inhibition,[16]; at 3.7 µM,-12%
same,growth inhibition,[16]; at 11.0 µM,-16%
same,growth inhibition,[16]; at 33.0 µM,-20%
same,growth inhibition,[16]; at 100.0 µM,-23%
